Consider 50 compounds from PubChem BioAssay (NCATS).

Results filed as inconclusive are left out. Calls of active or inactive are those of the source. Calls follow the shape of the dose curve; as a rule, active = well fitted curve in the direction sought with a large enough effect; inconclusive = small, poorly fitted or top-dose-only effect, or another doubt; inactive = no such curve, though single readings can be large; an effect the other way counts as inactive or inconclusive.

The nature of test [1]: qHTS for Inhibitors of Plasmodium falciparum (DD2) proliferation (AID 504314). In a few lines: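 SYBR Green DNA-fluorescence growth assay: infected RBCs at 0.3% parasitemia, 2.5% hematocrit, 72 h compound exposure, 37C, 5% CO2; overnight lysis with dye at RT; normalized to 0.29 uM artemisinin and vehicle.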
On the technique in general: Quantitative high-throughput screening tests each substance at several concentrations.

Test [2] is described as follows: qHTS for Inhibitors of Plasmodium falciparum (GB4) proliferation (AID 504315). Also: nearly all actives have a fitted effect of over 50% in size. An outline of the steps:
(§1)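 Parasite growth measured as SYBR Green DNA fluorescence (ex 485, em 535 nm) after overnight lysis following 72 h culture at 37 °C, 0.3% parasitemia, 2.5% hematocrit. Values normalized against DMSO and 0.29 uM artemisinin controls, with plate-stack correction.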

Test [3] is described as follows: qHTS for Inhibitors of Plasmodium falciparum (7G8) proliferation (AID 504316). Also: nearly all actives have a fitted effect of over 65% in size. An outline of the steps:
as §1

Test [4] is described as follows: qHTS for Inhibitors of Plasmodium falciparum (HB3) proliferation (AID 504318). Also: nearly all actives have a fitted effect of over 60% in size. An outline of the steps:
as §1

Test [5] in a line: qHTS for Inhibitors of Plasmodium falciparum (CP250) proliferation (AID 504320). An outline of the steps:
as §1
Potency is read from the fitted curve at half-maximal effect.

For `COCCN1C(=O)N[C@@H](c2ccco2)C(C(=O)OC)=C1C`, the Potency entry in test [1], in test [2], in test [3], in test [4] and in test [5] was “inactive” throughout.
As for `CC[C@H](C)[C@@H](NC(=O)O[C@@H]1C(=O)c2cc(Br)ccc2O[C@H]1c1cccc(OC)c1)C(=O)OC`, the Potency result in test [1], in test [2], in test [3], in test [4] and in test [5] was “inactive” each time.
As to `CCN1C(=O)N[C@@H](c2ccco2)C(C(=O)OC)=C1C`, the Potency entry in test [1], in test [2], in test [3], in test [4] and in test [5] was “inactive” in each case.
On to `CC#CCN1c2ccccc2[C@]23C[C@@H](C(=O)OC)N=C2NC(C(=O)OC)=C(C(=O)OC)[C@H]13`, for which the Potency result in test [1], in test [2], in test [3], in test [4] and in test [5] was “inactive” throughout.
As for `COC(=O)CC1c2ccccc2C=C(C)N1C(=O)OC` (stereo not given), the Potency result in test [1], in test [2], in test [3], in test [4] and in test [5] was “inactive” each time.
As for `C[C@H]1Cc2c(-c3ccccc3)nc3c(c2CO1)CN(C(=O)C1CCCCC1)CC3`, the Potency result in test [1], in test [2], in test [3], in test [4] and in test [5] was “inactive” each time.
On to `COCCN1C(=O)N[C@@H](c2ccccc2)[C@@H](C(=O)OC)[C@H]1C`, for which the Potency result in test [1], in test [2], in test [3], in test [4] and in test [5] was “inactive” throughout.
`Fc1ccccc1-c1nc(-c2ccccc2)oc1NC1CCCCC1`: the Potency entry in test [1], in test [2], in test [3], in test [4] and in test [5] was “inactive” throughout.
For the compound `COC(=O)CCCC1=CC2=CC(=O)C(C)(OC(=O)c3cccs3)C(=O)C2=CN1C(CO)CO` (stereo not given), the Potency result in test [1], in test [2], in test [3], in test [4] and in test [5] was “inactive” in each case.
`CCN1C(=O)N[C@@H](c2ccc(Br)cc2)C(C(C)=O)=C1C`: the Potency entry in test [1], in test [2], in test [3], in test [4] and in test [5] was “inactive” in each case.
In the case of `COC(=O)C1=C(C)N(Cc2ccccc2)C(=O)N[C@H]1c1cccc(F)c1`, the Potency result in test [1], in test [2], in test [3], in test [4] and in test [5] was “inactive” throughout.
As for `Cc1ccc(S(=O)(=O)N[C@@H]2COC(=O)[C@@H](C)COC(=O)CC=C[C@H]2C)cc1`, the Potency result in test [1], in test [2], in test [3], in test [4] and in test [5] was “inactive” throughout.
For the compound `COC(=O)C1=C(C)N(Cc2ccccc2)C(=O)N[C@H]1c1ccc(Br)cc1`, the Potency result in test [1], in test [2], in test [3], in test [4] and in test [5] was “inactive” in each case.
As for `COC/C=C/C1=CC2=CC(=O)C(C)(OC(=O)c3cnc4ccccc4n3)C(=O)C2=CN1Cc1ccc(OC)cc1` (stereo not given), the Potency result in test [1], in test [2], in test [3], in test [4] and in test [5] was “inactive” each time.
On to `COC/C=C/C1=CC2=CC(=O)C(C)(OC(=O)c3cnc4ccccc4n3)C(=O)C2=CN1CC1CC1` (stereo not given), for which the Potency entry in test [1], in test [2], in test [3], in test [4] and in test [5] was “inactive” throughout.
In the case of `COC(=O)[C@@H]1[C@H](CCc2ccccc2)NC(=O)N(Cc2ccccc2)[C@H]1C`, the Potency result in test [1], in test [2], in test [3], in test [4] and in test [5] was “inactive” in each case.
For the compound `C[C@H]1Cc2c(-c3ccccc3)nc3c(c2CO1)CN(C(=O)C1CC1)CC3`, the Potency result in test [1], in test [2], in test [3], in test [4] and in test [5] was “inactive” throughout.
For the compound `COC(=O)CCC(=O)OC1(C)C(=O)C=C2C=C(C3CC3)N(CCCCO)C=C2C1=O` (stereo not given), the Potency result in test [1], in test [2], in test [3], in test [4] and in test [5] was “inactive” throughout.
For `CC(=O)c1ccc([C@@H]2C=C[C@H](O)[C@@H](CO)O2)cc1`, the Potency entry in test [1], in test [2], in test [3], in test [4] and in test [5] was “inactive” each time.
On to `COC(=O)CCC(=O)OC1(C)C(=O)C2=CN(Cc3ccc4c(c3)OCO4)C(c3ccc(OC)cc3)=CC2=C(Br)C1=O` (stereo not given), for which the Potency result in test [1], in test [2], in test [3], in test [4] and in test [5] was “inactive” each time.
In the case of `COCCN1C(=O)N[C@@H](c2cccc(C(F)(F)F)c2)C(C(=O)OC)=C1C`, the Potency entry in test [1], in test [2], in test [3], in test [4] and in test [5] was “inactive” each time.
As to `CC(=O)C1=C(C)N(Cc2ccccc2)C(=O)N[C@H]1c1cccc(F)c1`, the Potency entry in test [1], in test [2], in test [3], in test [4] and in test [5] was “inactive” in each case.
Regarding `COCCN1C(=O)N[C@@H](c2cccs2)C(C(C)=O)=C1C`, the Potency entry in test [1], in test [2], in test [3], in test [4] and in test [5] was “inactive” in each case.
On to `COC(=O)CCC(=O)OC1(C)C(=O)C2=CN(CCN3CCOCC3)C(c3ccc(OC)cc3)=CC2=C(Br)C1=O` (stereo not given), for which the Potency result in test [1], in test [2], in test [3], in test [4] and in test [5] was “inactive” each time.
Turning to `COC(=O)C1=C(C(=O)OC)[C@@H]2N(C)c3ccccc3[C@@]23C[C@@H](CO)N(C(=O)C2CCC2)C3=N1`, the Potency result in test [1], in test [2], in test [3], in test [4] and in test [5] was “inactive” throughout.
For `COC(=O)N[C@H](CC(C)=O)c1ccc(Cl)cc1`, the Potency result in test [1], in test [2], in test [3], in test [4] and in test [5] was “inactive” each time.
As for `CC[C@@H](C)CN1C(=O)N[C@@H](CCc2ccccc2)C(C(C)=O)=C1C`, the Potency result in test [1], in test [2], in test [3], in test [4] and in test [5] was “inactive” throughout.
Consider `CC#CCN1C(=O)N[C@@H](c2ccccc2)C(C(=O)OC)=C1C`, for which the Potency entry in test [1], in test [2], in test [3], in test [4] and in test [5] was “inactive” throughout.
For the compound `COC(=O)CCC(=O)OC1(C)C(=O)C=C2C=C(C3CC3)N(CC(C)C)C=C2C1=O` (stereo not given), the Potency result in test [1], in test [2], in test [4] and in test [5] was “inactive” each time. The Potency in test [3] was 1510 nM (active).
On to `CC#CCN1c2ccccc2[C@]23C[C@@H](C(=O)OC)N(S(=O)(=O)c4cccs4)C2=NC(C(=O)OC)=C(C(=O)OC)[C@H]13`, for which the Potency result in test [1], in test [2], in test [3], in test [4] and in test [5] was “inactive” throughout.
In the case of `COC(=O)CCCC1=CC2=C(c3ccccc3)C(=O)C(C)(OC(=O)C3CCCC3)C(=O)C2=CN1CC1CC1` (stereo not given), the Potency result in test [1], in test [2], in test [3], in test [4] and in test [5] was “inactive” in each case.
On to `COC/C=C/C1=CC2=CC(=O)C(C)(OC(=O)c3cnc4ccccc4n3)C(=O)C2=CN1C1CC1` (stereo not given), for which the Potency entry in test [1], in test [2], in test [3], in test [4] and in test [5] was “inactive” throughout.
On to `COC(=O)CCC(=O)OC1(C)C(=O)C2=CN(CC(C)C)C(c3ccc(OC)cc3)=CC2=C(Br)C1=O` (stereo not given), for which the Potency entry in test [1], in test [2], in test [3], in test [4] and in test [5] was “inactive” throughout.
Take `CCO[C@H](c1cc(OC)cc([N+](=O)[O-])c1OC)[C@H](C)C=CCC(=O)OC`: the Potency result in test [1], in test [2], in test [3], in test [4] and in test [5] was “inactive” each time.
Take `CCN1C(=O)N[C@H](c2ccccc2)C(C(C)=O)=C1C`: the Potency result in test [1], in test [2], in test [3], in test [4] and in test [5] was “inactive” each time.
As for `COC(=O)[C@H](Cc1ccccc1)NC(=O)O[C@@H]1C(=O)c2cc(OC)ccc2O[C@H]1c1cccc(OC)c1`, the Potency entry in test [1], in test [2], in test [3], in test [4] and in test [5] was “inactive” throughout.
As for `C[C@H]1Cc2c(COc3ccccc3)nc3c(c2CO1)CN(C(=O)Nc1cccc(C#N)c1)CC3`, the Potency result in test [1], in test [2], in test [3], in test [4] and in test [5] was “inactive” each time.
`CCCCc1nc2c(c3c1C[C@H](C)OC3)CN(S(=O)(=O)c1ccc(C#N)cc1)CC2`: the Potency entry in test [1], in test [2], in test [3], in test [4] and in test [5] was “inactive” throughout.
Regarding `CCCCc1nc2c(c3c1C[C@H](C)OC3)CN(C(=O)C1CC1)CC2`, the Potency result in test [1], in test [2], in test [3], in test [4] and in test [5] was “inactive” each time.
As for `COC(=O)C1=C(C(=O)OC)[C@@H]2N(Cc3ccccc3)c3ccccc3[C@@]23C[C@@H](C(=O)OC)N(C(=O)c2ccco2)C3=N1`, the Potency entry in test [1], in test [2], in test [3], in test [4] and in test [5] was “inactive” each time.
`COC(=O)C1=C(C(=O)OC)[C@@H]2N(C)c3ccccc3[C@@]23C[C@@H](CO)N(C(=O)c2ccco2)C3=N1`: the Potency result in test [1], in test [2], in test [3], in test [4] and in test [5] was “inactive” each time.
For the compound `CCN(CC)CCCN1C=C2C(=O)C(C)(OC(=O)C3CCCC3)C(=O)C(c3ccccc3)=C2C=C1CCCC(=O)OC` (stereo not given), the Potency result in test [1], in test [2], in test [3], in test [4] and in test [5] was “inactive” in each case.
In the case of `C[C@H]1Cc2c(-c3ccccc3)nc3c(c2CO1)CN(C(=O)c1ccco1)CC3`, the Potency result in test [1], in test [2], in test [3], in test [4] and in test [5] was “inactive” each time.
Take `CC1(OC(=O)CCc2ccccc2)C(=O)C=C2C=C3CCCN3C=C2C1=O` (stereo not given): the Potency result in test [1], in test [2], in test [3], in test [4] and in test [5] was “inactive” each time.
As to `CCN1C(=O)N[C@@H](c2cccc(C(F)(F)F)c2)[C@H](C(=O)OC)[C@H]1C`, the Potency result in test [1], in test [2], in test [3], in test [4] and in test [5] was “inactive” in each case.
With `FC(F)(F)c1cc(NC(=S)NC23CC4CC(CC(C4)C2)C3)cc(C(F)(F)F)c1`, the Potency in test [1] is 753 nM (active); in test [2] it was 1070 nM (active); in test [3], 601 nM (active); in test [4], 478 nM (active); in test [5], 849 nM (active).
For `CCCCc1nc2c(c3c1C[C@H](C)OC3)CN(C(=O)NCc1ccco1)CC2`, in that order: “inactive”, “inactive”, “inactive”, “inactive” and “inactive”.
Take `CCCCc1nc2c(c3c1C[C@H](C)OC3)CN(C(=O)COC)CC2`: the Potency entry in test [1], in test [2], in test [3], in test [4] and in test [5] was “inactive” each time.
As to `COc1ccc(-c2nc3c(c4c2C[C@H](c2ccccc2)OC4)CN(C(=O)NCCc2c[nH]c4ccccc24)CC3)c(C)c1`, the Potency entry in test [1], in test [2], in test [3], in test [4] and in test [5] was “inactive” each time.
In the case of `COC/C=C/C1=CC2=CC(=O)C(C)(OC(=O)c3cnc4ccccc4n3)C(=O)C2=CN1Cc1ccccc1` (stereo not given), the Potency result in test [1], in test [2], in test [3], in test [4] and in test [5] was “inactive” throughout.
